High-throughput results: PubChem BioAssay, The Scripps Research Institute Molecular Screening Center
Most compounds without a hit are left out; they make up all but 0.83% or so of the library.
S1P4 antag – human S1P4 receptor antagonism; O95977; S1P4-expressing cells, antagonist mode, reporter read-out; inhibition, % at 4.98 µM; hit rate 0.26% among 220,000; AID 1510; in the data active means inhibition above about 29%;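 further: 0% = wells stimulated with agonist and 100% = vehicle wells without agonist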
Target sequence (O95977 whole entry, looked up): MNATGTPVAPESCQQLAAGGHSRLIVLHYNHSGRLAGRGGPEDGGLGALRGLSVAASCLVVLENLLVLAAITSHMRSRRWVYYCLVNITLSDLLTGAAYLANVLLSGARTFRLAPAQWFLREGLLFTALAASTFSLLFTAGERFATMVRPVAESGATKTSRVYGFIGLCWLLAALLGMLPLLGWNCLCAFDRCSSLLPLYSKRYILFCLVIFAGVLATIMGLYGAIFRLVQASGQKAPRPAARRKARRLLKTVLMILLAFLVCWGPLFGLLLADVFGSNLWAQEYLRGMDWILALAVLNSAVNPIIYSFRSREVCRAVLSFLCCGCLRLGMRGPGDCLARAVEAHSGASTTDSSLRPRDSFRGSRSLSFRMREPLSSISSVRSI
S1P3 antagonist – blocks the human S1P3 receptor | Q99500 | CHO S1P3 NFAT-BLA reporter, FRET fluorescence, antagonist mode | inhibition, % at 4.98 µM | hit rate 0.27% among 170,000 | AID 485;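 active means inhibition above the plate cutoff, the mean inhibition of test wells on that plate plus 3 SD, cut at about 28% in these data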;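 further: cells challenged with S1P at its EC80 of 0.8 µM; blue over green emission ratio from cleaved BLA substrate after 4 h stimulation; 0% = S1P-stimulated wells and 100% = unstimulated DMSO-only wells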
Pf gametocyte – P. falciparum stage V gametocyte viability inhibition; hit rate 0.065% among 150,000; P. falciparum stage V gametocytes, ATP luminescence, 24 h; inhibition, % at 10.9 µM; AID 743093;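 active means inhibition above the mean plus 3 SD of compounds within the control limits, set per campaign, cut at about 38% in these data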;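 further: 0% = DMSO wells and 100% = medium only without gametocytes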
Hsp70 act – Hsp70 transcriptional activation, primary screen | HeLa Hsp70 promoter luciferase reporter, luminescence; scaled: vehicle 0, proteasome-inhibitor control 100% | activation, % at 10 µM | hit rate 0.04% among 200,000;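 active means activation above the mean across all tested compounds plus 3 SD, cutoff set per campaign, cut at about 5.5% in these data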;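 further: 100% = MG132 at 30 µM as the positive control and 0% = DMSO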
S1P4 ag – agonists of human S1P4 receptor; O95977; S1P4-expressing cell line, agonist reporter assay; activation, % at 4.98 µM; hit rate 0.35% among 220,000; in the data active means activation above about 11%;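 further: 0% = DMSO vehicle and 100% = reference agonist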
Hsp70 act dose – activates Hsp70 transcription in dose response | shares compounds with Hsp70 act | HeLa hsp70.1pr-luc reporter, luciferase luminescence | calls only at 99 µM | hit rate 10% among 70 | AID 1252;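 active means over 50% activation at some tested dose; inactive means under 50% activation at every tested dose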
S1P4 ag conf – human S1P4 agonism, confirmation; shares compounds with S1P4 ag; S1P4 agonist cell-based reporter assay; activation, % at 4.98 µM; AID 1523; hit rate 7% among 740; in the data active means activation above about 12%;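 further: 0% = vehicle and 100% = full reference agonist response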
S1P1 agonist – human S1P1 agonism as S1P4 agonist counter-screen; shares compounds with S1P4 ag; S1P1 agonist cell-based assay, activation; activation, % at 4.98 µM; hit rate 4% among 740; AID 1563; in the data active means activation above about 21%;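 further: 0% = vehicle wells and 100% = reference agonist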
S1P4 antag conf – human S1P4 antagonism, confirmation. S1P4-expressing cell line, antagonist mode, reporter read-out. hit rate 71% among 520. inhibition, % at 4.98 µM. shares compounds with S1P4 antag; in the data active means inhibition above about 30%
S1P1 antag – counter-screen for S1P4 antagonists: antagonists of human S1P1; cell-based S1P1 antagonist counterscreen, inhibition; shares compounds with S1P4 antag; hit rate 37% among 520; AID 1564; inhibition, % at 4.98 µM; in the data active means inhibition above about 40%;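 further: receptor stimulated with S1P near its EC80; 0% = agonist stimulated wells and 100% = vehicle only wells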
* hit, by the source's call; i = inactive; · = no result given.

SMILES	S1P4 antag	S1P3 antagonist	Pf gametocyte	Hsp70 act	S1P4 ag	S1P4 ag conf	S1P1 agonist	others
CCOc1ccccc1-n1c(SCC(=O)Nc2nccs2)nnc1-c1ccoc1C	4	-25	·	0	19*	-2	4
COC(=O)c1ccc2c(c1)C(=O)/C(=C/c1ccc(C)cc1)O2	-23	7	·	0	13*	-1	-2
Cc1nc2ccc(NC(=O)c3ccc(Cl)c(S(=O)(=O)N(C)c4ccccc4)c3)cc2s1	-14	11	-5	0	1	·	·
O=S(=O)(c1ccc(N2CCC(c3ccc(Cl)cc3)=N2)cc1)N(CCO)CCO	-22	·	-7	0	21*	21*	69*
O=C(NCc1cccnc1)c1nnc(Cc2ccc(F)cc2)o1	·	-11	·	·	·	·	·
N=c1c(C(=O)NCc2ccc(F)cc2)cc2c(=O)n3ccccc3nc2n1CC1CCCO1 (configuration not stated)	-31	-22	·	0	13*	14*	8
Cc1ccc(-c2nc(NC(=O)c3nn(C)cc3[N+](=O)[O-])sc2C)cc1C	87*	·	·	14*	1	·	·	Hsp70 act dose=i;S1P4 antag conf=115*;S1P1 antag=-29
CCOC(=O)/C=c1\s/c(=C(\C#N)C(=O)OCC)n(-c2ccccc2)c1=O	-2	·	·	0	160*	-2	-6
CCCn1c(C)cc(/C=C(\C#N)C(=O)OCC(=O)NC(=O)NCC)c1C	-18	·	11	0	0	·	·
COc1ccc(Cn2ccnc2)cc1[N+](=O)[O-]	-17	2	5	0	12*	-2	-2
O=C(OCC(=O)N1CCCC1=O)C1COc2ccccc2O1 (configuration not stated)	-8	-26	24	0	-1	·	·
O=C(O)Cn1c(SCCOc2ccccc2)nc2ccccc21	-8	-23	-26	0	59*	-1	-1
CC(=O)Nc1sc2c(c1-c1nc3ccccc3s1)CCN(C(C)C)C2	20	-26	·	7.5*	6	·	·	Hsp70 act dose=i
O=C(Nc1ccc2oc(-c3ccncc3)nc2c1)c1ccc(F)cc1	-11	1	2	0	20*	-2	0
CCN1C(=O)CS/C1=N\S(=O)(=O)c1ccc(C)cc1	11	-27	4	0	0	·	·
COc1ccc(C2c3cc(OC)c(OC)cc3CCN2C2CC(=O)N(c3ccccc3)C2=O)cc1OC (configuration not stated)	-3	·	13	0	18*	0	-3
CC(C)(C)c1ccc(-n2nc(C#N)c(Cl)cc2=O)cc1	110*	-5	-18	16*	-6	·	·	Hsp70 act dose=i;S1P4 antag conf=120*;S1P1 antag=49*
COc1cc(/C=N/Nc2ccccc2)ccc1OC(=O)c1cccs1	3	-8	-17	0	-1	·	·
Cn1c(CN2CCCC2)nc2cc(NC(=O)COc3ccccc3)ccc21	-27	·	-10	0	2	·	·
CC(NC(=S)NCc1ccccc1)C12CC3CC(CC(C3)C1)C2 (configuration not stated)	-11	-9	·	0	0	·	·
CCCn1c(C2CCCN2c2nc(-c3cccc(Br)c3)cs2)nc2ccccc21 (configuration not stated)	·	·	12	·	·	·	·
CCCC(=O)N1CCN(c2ccc(NC(=O)c3ccc([N+](=O)[O-])o3)cc2)CC1	78*	-9	0	15*	-2	·	·	Hsp70 act dose=i;S1P4 antag conf=101*;S1P1 antag=84*
Cc1cc(C=NCCCO)c(C)n1-c1cc(Cl)ccc1Cl	-15	2	-6	-1	13*	21*	4
O=c1c(Br)c(Br)cnn1-c1ccccc1	112*	6	22	7.4*	-3	·	·	Hsp70 act dose=i;S1P4 antag conf=121*;S1P1 antag=48*
O=C1c2ccccc2C(=O)N1OCc1ccc(Cl)cc1	21	·	·	0	0	·	·
SMILES	S1P4 antag	S1P3 antagonist	Pf gametocyte	Hsp70 act	S1P4 ag	S1P4 ag conf	S1P1 agonist	others
c1ccc(COC(CN2CCCCCC2)CN2CCCCCC2)cc1	19	7	-10	·	2	·	·
COc1cc(C)nc(Nc2nc(C)c(C(C)=O)s2)n1	-16	·	·	0	12*	-3	0
COc1ccc(OC)c(NC(=O)c2ccccc2OC(C)=O)c1	·	·	2	·	·	·	·
CCc1nnc(NC=C2C(=O)OC(C)(C)OC2=O)s1	5	2	-9	0	18*	-1	3
COCCCNC(=O)c1ccc(Cn2c(=O)[nH]c3ccccc3c2=O)cc1	-3	-11	·	0	12*	-1	-4
CC(C)NC(=O)C1COc2ccccc2O1 (configuration not stated)	-12	-3	-10	0	64*	-2	-2
O=c1c(Br)c(N2CCCC2)cnn1-c1ccccc1	-8	5	-11	0	-2	·	·
COC(=O)/C(C#N)=C(/Nc1ccc(F)c(Cl)c1)C(F)(F)F	-1	6	0	·	1	·	·
Cc1cc(C(=O)Cn2ncc(Cl)c(Cl)c2=O)c(C)n1CC(F)(F)F	90*	0	-28	16*	-1	·	·	Hsp70 act dose=i;S1P4 antag conf=105*;S1P1 antag=65*
Cc1c(Br)c([N+](=O)[O-])nn1CCCC(=O)NC(C)c1ccccc1 (configuration not stated)	-1	-7	-6	0	0	·	·
Cc1ccc(CNC(=O)Cc2noc3ccccc23)cc1	12	2	18	0	-1	·	·
COc1ccc2nc(Nc3nc(C)c(C(C)=O)s3)sc2c1	-13	16	·	1	1	·	·
CCc1nc(SCc2cc(=O)[nH]c3ccccc23)c2c(C)c(C)sc2n1	·	·	4	·	·	·	·
C/C(CC(=O)Nc1cccc(Cl)c1Cl)=N\NC(=O)c1ccccc1N	-5	6	-37	0	2	·	·
COc1n[nH]c(C(=O)Nc2nc3ccccc3s2)c1[N+](=O)[O-]	-17	-13	·	0	3	·	·
COc1ccc(-c2nnn(CC(=O)N(CCO)C(C(=O)NC3CCCC3)c3ccncc3)n2)cc1 (configuration not stated)	-23	-4	9	0	76*	-2	-4
CCOC(=O)c1cccc(-n2c(-c3ccc(OC)cc3)nc3nc4ccccc4nc32)c1	-20	-3	·	0	1	·	·
C/C(=N/NC(N)=S)c1cc2ccc(O)cc2oc1=O	-50	-11	-10	·	39*	18*	16
